Source: the supplement of paper PMC7411054

Columns and labels:
Assay in all cases: phenotypically active (imaging signature differs from DMSO and reproducible) at any of 0.3-9 uM (binary (1 = active, 0 = inactive)); higher = active
Conditions in all cases: treatment time: 24 h
[1] = system: A549-ACTB-RAB5A
How it was run: (§1)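 Fifteen gene-edited A549, HepG2 and WPMY1 reporter lines (BFP segmentation plus GFP and RFP/FusionRed markers) were treated at 0.3, 1, 3 or 9 µM for 24 h, four wells each, then imaged live. Live-cell features per well were normalised to DMSO control wells. Deviation required ≥3 of 4 wells beyond the 95th percentile of DMSO Euclidean distances, and reproducibility required median replicate Pearson correlation above the 95th percentile of non-replicates. Phenotypic activity needed both criteria.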

[2] = system: A549-CANX-COX4
How it was run: as §1

[3] = system: A549-GM130-SQSTM1
How it was run: as §1

[4] = system: A549-TP53BP1-CLTA
How it was run: as §1

[5] = system: A549-TUBA1B-RELA
How it was run: as §1

[6] = system: HepG2-ACTB-RAB5A
How it was run: as §1

[7] = system: HepG2-CANX-COX4
How it was run: as §1

[8] = system: HepG2-GM130-SQSTM1
How it was run: as §1

[9] = system: HepG2-TP53BP1-CLTA
How it was run: as §1

[10] = system: HepG2-TUBA1B-RELA
How it was run: as §1

[11] = system: WPMY1-ACTB-RAB5A
How it was run: as §1

[12] = system: WPMY1-CANX-COX4
How it was run: as §1

[13] = system: WPMY1-GM130-SQSTM1
How it was run: as §1

[14] = system: WPMY1-TP53BP1-CLTA
How it was run: as §1

[15] = system: WPMY1-TUBA1B-RELA
How it was run: as §1

Measured: phenotypically active

CC1(COc2ccc(CC3SC(=O)NC3=O)cc2)CCCCC1 (stereo not given) [Ciglitazone]
inactive: [1] 0 | [2] 0 | [3] 0 | [4] 0 | [5] 0 | [6] 0 | [7] 0 | [8] 0 | [9] 0 | [10] 0 | [11] 0 | [12] 0 | [13] 0 | [14] 0 | [15] 0

Cc1[nH]c(=O)c(C#N)cc1-c1ccncc1 [Milrinone]
inactive: [1] 0 | [2] 0 | [3] 0 | [4] 0 | [5] 0 | [6] 0 | [7] 0 | [8] 0 | [9] 0 | [10] 0 | [11] 0 | [12] 0 | [13] 0 | [14] 0 | [15] 0

O=S(=O)(N[C@H](CO)C(C(F)(F)F)C(F)(F)F)c1ccc(Cl)s1 [begacestat]
inactive: [1] 0 | [2] 0 | [3] 0 | [4] 0 | [5] 0 | [6] 0 | [7] 0 | [8] 0 | [9] 0 | [10] 0 | [11] 0 | [12] 0 | [13] 0 | [14] 0 | [15] 0

COP(=O)(OC)OC(c1ccc(Cl)cc1)P(=O)(OC)OC (stereo not given)
inactive: [1] 0 | [2] 0 | [3] 0 | [4] 0 | [5] 0 | [6] 0 | [7] 0 | [8] 0 | [9] 0 | [10] 0 | [11] 0 | [12] 0 | [13] 0 | [14] 0 | [15] 0

CCCNC(=O)NS(=O)(=O)c1ccc(Cl)cc1 [chlorpropamide]
inactive: [1] 0 | [2] 0 | [3] 0 | [4] 0 | [5] 0 | [6] 0 | [7] 0 | [8] 0 | [9] 0 | [10] 0 | [11] 0 | [12] 0 | [13] 0 | [14] 0 | [15] 0

Brc1c(NC2=NCCN2)ccc2nccnc12 [brimonidine]
inactive: [1] 0 | [2] 0 | [3] 0 | [4] 0 | [5] 0 | [6] 0 | [7] 0 | [8] 0 | [9] 0 | [10] 0 | [11] 0 | [12] 0 | [13] 0 | [14] 0 | [15] 0

Cc1ccc2ccc(C(Nc3ccccc3)c3ccccc3)c(O)c2n1 (stereo not given)
inactive: [1] 0 | [2] 0 | [3] 0 | [4] 0 | [5] 0 | [6] 0 | [7] 0 | [8] 0 | [9] 0 | [10] 0 | [11] 0 | [12] 0 | [13] 0 | [14] 0 | [15] 0

Cc1cc(-c2ccc(/C=C3\S/C(=N\c4ccc(Cl)c(C(=O)O)c4)NC3=O)o2)c([N+](=O)[O-])cc1C
inactive: [1] 0 | [2] 0 | [3] 0 | [4] 0 | [5] 0 | [6] 0 | [7] 0 | [8] 0 | [9] 0 | [10] 0 | [11] 0 | [12] 0 | [13] 0 | [14] 0 | [15] 0

CN(N=O)C(=O)N[C@@H](C=O)[C@@H](O)[C@H](O)[C@H](O)CO.CN(N=O)C(=O)N[C@H]1C(O)O[C@H](CO)[C@@H](O)[C@@H]1O [streptozotocin]
inactive: [1] 0 | [2] 0 | [3] 0 | [4] 0 | [5] 0 | [6] 0 | [7] 0 | [8] 0 | [9] 0 | [10] 0 | [11] 0 | [12] 0 | [13] 0 | [14] 0 | [15] 0

CC1=NN(c2ccc(C(=O)O)cc2)C(=O)/C1=C\c1ccc(-c2cc(C)c(C)cc2[N+](=O)[O-])o1
inactive: [1] 0 | [2] 0 | [3] 0 | [4] 0 | [5] 0 | [6] 0 | [7] 0 | [8] 0 | [9] 0 | [10] 0 | [11] 0 | [12] 0 | [13] 0 | [14] 0 | [15] 0

CC(C)(C)NC[C@H](O)COc1nsnc1N1CCOCC1 [timolol]
inactive: [1] 0 | [2] 0 | [3] 0 | [4] 0 | [5] 0 | [6] 0 | [7] 0 | [8] 0 | [9] 0 | [10] 0 | [11] 0 | [12] 0 | [13] 0 | [14] 0 | [15] 0
